High-throughput results: PubChem BioAssay, National Center for Advancing Translational Sciences (NCATS)
Rows were chosen to be rich in hits. Some 7.5% of all compounds tested hit in one or more screens of this group.
SMN2 splice up – enhancers of SMN2 splice variant expression. HEK293 SMN2-luciferase splicing reporter, luminescence, 30-36 h. Potency, µM (series often up to 46.1 µM), for inactives: at the top dose activity change, positive = activation, usual class: activators. 2.8% of 210,000 active; also: % of control where 0% means no effect; nearly all actives have a fitted effect of over 55% in size
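HEK293 cells carry an SMN2 minigene-luciferase reporter in which exon 7 inclusion puts luciferase in frame. Cells were seeded at 2000 cells/well, attached for 10-12 hours, then exposed to compounds for 30-36 hours at 37C before ONE-Glo luminescence.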
NPC1 prom act – NPC1 promoter activation | Huh7 NPC1 promoter luciferase reporter, 24 h | Potency, µM (series often up to 9.22 µM), for the others: at the highest dose activation, hits mostly activators | 2.4% of 320,000 active; also: % of control where 0% means no effect; nearly all actives have a fitted effect of over 60% in size
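Quantitative HTS used a cell-based reporter: Huh7 cells stably bearing the NPC1 promoter upstream of luciferase were treated with compounds for 24 h, and promoter activation was read as luminescence.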
FLuc counter – inhibits or activates purified firefly luciferase, miR-21 counter-screen; P08659; purified FLuc, Km substrates, luminescence inhibition; 6.9% of 360,000 active; Potency, µM (highest dose often 57.5 µM), inactives show at the top dose activity change, negative = inhibition, usual class: inhibitors;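 also: plate controls were vehicle for no effect and reference inhibitor for full effect; nearly all actives have a fitted effect of over 55% in size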
Target sequence (P08659 whole entry, looked up): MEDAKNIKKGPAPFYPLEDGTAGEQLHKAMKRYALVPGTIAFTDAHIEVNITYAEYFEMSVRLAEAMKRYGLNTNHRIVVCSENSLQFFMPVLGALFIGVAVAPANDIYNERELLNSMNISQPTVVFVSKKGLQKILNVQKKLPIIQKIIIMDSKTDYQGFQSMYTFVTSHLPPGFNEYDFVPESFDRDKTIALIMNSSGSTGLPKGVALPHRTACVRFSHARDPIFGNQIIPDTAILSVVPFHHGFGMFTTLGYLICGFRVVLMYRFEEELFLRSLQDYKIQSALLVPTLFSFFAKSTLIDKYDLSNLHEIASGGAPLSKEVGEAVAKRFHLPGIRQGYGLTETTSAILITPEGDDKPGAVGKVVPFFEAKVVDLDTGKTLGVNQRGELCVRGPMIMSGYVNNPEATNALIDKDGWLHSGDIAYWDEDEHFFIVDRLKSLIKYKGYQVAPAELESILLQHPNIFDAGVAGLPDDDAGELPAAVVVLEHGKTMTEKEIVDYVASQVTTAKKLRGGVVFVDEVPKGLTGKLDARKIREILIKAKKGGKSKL
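Purified P. pyralis luciferase (10nM final) with 10uM D-luciferin and 10uM ATP (Km levels) in 50mM Tris acetate pH 7.5, 10mM Mg acetate, 0.01% Tween-20, 0.05% BSA; qHTS 6-point titration, ~60 µM downward; luminescence read.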
Rab9 promoter act – activates the Rab9 promoter. AID 485297. Potency, µM (titrated, usually from 9.22 µM), inactives show at the highest dose activation, negative = inhibition, most hits filed as activators. Huh7 Rab9 promoter-luciferase reporter, luminescence, 24 h. 2.8% of 320,000 active; also: % of control where 0% means no effect; nearly all actives have a fitted effect of over 60% in size
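Cells were plated at 1500 per well in reduced-serum medium with 10% FBS and left 2 h. Compound in DMSO was then added for 24 h at 37 °C. Reporter signal was read by luminescence after 10 min with luciferase detection reagent.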
KinaseGlo FLuc – Kinase-Glo luciferase inhibition (counter-screen). Kinase-Glo luciferase, ATP luminescence, 8 min. Potency, µM (series often up to 38.3 µM), without a hit: top-dose activity change, negative = inhibition, usual class: inhibitors. 0.28% of 200,000 active. AID 1379; also: % is scaled to controls: 0 for no effect and ±100 for the full control effect; nearly all actives have a fitted effect of over 60% in size
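Light output from Kinase-Glo luciferase with luciferin and 10 uM ATP in 50 mM imidazole pH 7.2, KCl, MgCl2, Tween 20, BSA; compound pin-delivered, 8-min ambient incubation, then luminescence read.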
ELG1 genotoxic – induces genotoxicity in HEK293T cells with luciferase-tagged ELG1 | HEK293T ELG1-luciferase reporter, luminescence, 16 h | Potency, µM (top dose mostly 46 µM), for inactives: top-dose activity change, positive = activation, actives largely listed as activators | 1.3% of 330,000 active | AID 504466; also: % of control where 0% means no effect; nearly all actives have a fitted effect of over 60% in size
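Genotoxic stress is detected as increased luminescence from luciferase-tagged ELG1 in HEK293T cells, measured with ONE-Glo after a 16 hr treatment at 37 °C.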
The depositor's hits bear a star; [ ] = another dose, or the depositor's remark. Calls follow the shape of the dose curve; as a rule, active = well fitted curve in the direction sought with a large enough effect; inconclusive = small, poorly fitted or top-dose-only effect, or another doubt; inactive = no such curve, though single readings can be large; an effect the other way counts as inactive or inconclusive. Potency is read from the fitted curve at half-maximal effect.

CCc1ccc(Nc2ncnc3nc[nH]c23)cc1 was read as NPC1 prom act 2.2µM*, FLuc counter 11µM*, Rab9 promoter act 2µM* and ELG1 genotoxic inconclusive.
O=C(NCC1CCCO1)c1ccc2c(c1)OCO2 (stereo not given) was read as SMN2 splice up -6%, NPC1 prom act 5%, FLuc counter 4%, Rab9 promoter act 19%, KinaseGlo FLuc -5% and ELG1 genotoxic 10%.
`Cc1cc(C)cc(C(=O)Nc2c3c(nn2-c2ccccc2C)CS(=O)(=O)C3)c1` gave FLuc counter -4%.
COc1ccc(-c2noc(CC(=O)Nc3ccc(Br)cc3C)n2)cc1 was read as FLuc counter 2%.
For Cc1csc2ncc(C(=O)Nc3ccccc3Cl)c(=O)n12 the results were NPC1 prom act inconclusive, FLuc counter -17%, Rab9 promoter act 3.2µM* and ELG1 genotoxic inconclusive.
Screening O=c1c2c3c(sc2n(Cc2ccc(F)cc2Cl)c(=O)n1-c1ccc(Cl)cc1)CCC3 returned FLuc counter 0%.
For CC(C)c1ccc(/C=C2\C=C(c3ccc4ccccc4c3)OC2=O)cc1 the results were SMN2 splice up 3%[9.22 µM] and KinaseGlo FLuc -3%[7.66 µM].
Screening O=C(CNc1ccccc1)N/N=C/c1ccc2c(c1)OCCO2 returned SMN2 splice up inconclusive, NPC1 prom act 2%, FLuc counter 9.5µM*, Rab9 promoter act 0%, KinaseGlo FLuc 4% and ELG1 genotoxic 1%.
For CCC(C)c1ccc(NC(=O)c2cccs2)cc1 (stereo not given) the results were SMN2 splice up 7.9µM*, NPC1 prom act 0.4µM*, FLuc counter 0.67µM*, Rab9 promoter act 0.45µM*, KinaseGlo FLuc -15% and ELG1 genotoxic 0.73µM*.
Cc1cc(C(=O)CN2C(=O)NC3(CCCCC3C)C2=O)c(C)n1Cc1cccs1 (stereo not given) was read as SMN2 splice up 16µM*, NPC1 prom act 4µM*, FLuc counter 6.7µM*, Rab9 promoter act 2.8µM*, KinaseGlo FLuc -4% and ELG1 genotoxic inconclusive.
For O=[N+]([O-])c1cc(Cl)ccc1-c1nc(-c2ccccc2)no1 the results were SMN2 splice up 17%[1.84 µM], NPC1 prom act 3.5µM*, FLuc counter 1.2µM*, Rab9 promoter act 3.2µM*, KinaseGlo FLuc -4% and ELG1 genotoxic inconclusive.
For Cc1cc(Cl)c2oc(C(=O)N3CCN(C(=O)c4ccco4)CC3)c(C)c2c1 the results were NPC1 prom act inconclusive, FLuc counter 11µM*, Rab9 promoter act inconclusive and ELG1 genotoxic inconclusive.
For CCc1nc(-c2cc3ccc(C)cc3[nH]c2=O)no1 the results were SMN2 splice up inconclusive, NPC1 prom act 25%, FLuc counter 15µM*, Rab9 promoter act inconclusive, KinaseGlo FLuc -4% and ELG1 genotoxic inconclusive.
CC(/C=C1\SC(=S)N(CCC(=O)Nc2ccc(O)cc2)C1=O)=C\c1ccccc1 was read as NPC1 prom act 18%, FLuc counter -8%, Rab9 promoter act 16% and ELG1 genotoxic -4%.
For Cc1nc2nc(-c3ccccc3)cn2nc1C the results were SMN2 splice up 8.9µM*, FLuc counter 2.4µM* and KinaseGlo FLuc 10µM*.
Screening Cc1nn(CCCC(=O)Nc2cccc(C(F)(F)F)c2)c(=O)c2nn(-c3ccccc3)c(C)c12 returned FLuc counter 3%.
Cc1ccc2scc(N3CCN(c4cccc(C(F)(F)F)c4)CC3)c(=O)c2c1 was read as FLuc counter -7%.
Screening COc1ccc(C2(c3ccc(OC)cc3)NC(=O)N(CC(=O)N3CCOCC3)C2=O)cc1 returned NPC1 prom act -1%, FLuc counter 1%, Rab9 promoter act -3% and ELG1 genotoxic 2%.
COc1cc(/C=N/Nc2nc3ccccc3[nH]2)cc(Br)c1OCC(=O)N(C)C was read as SMN2 splice up -23%, NPC1 prom act -7%, FLuc counter 24µM*, Rab9 promoter act -4%, KinaseGlo FLuc -1% and ELG1 genotoxic -10%.
For COCCNC(=O)c1ccc(Cl)c(Cl)c1 the results were SMN2 splice up -3%, NPC1 prom act 0%, FLuc counter -1%, Rab9 promoter act 3%, KinaseGlo FLuc -3% and ELG1 genotoxic 0%.
Screening Cc1ccc(C(=O)Oc2cc(-c3ccccc3)no2)cc1 returned SMN2 splice up 4%, NPC1 prom act -3%, FLuc counter -4%, Rab9 promoter act 0%, KinaseGlo FLuc -1% and ELG1 genotoxic 0%.
`CN(Cc1ccco1)S(=O)(=O)c1nnc(NC(=O)c2cccc(Cl)c2)s1` gave NPC1 prom act 29%, FLuc counter 27µM*, Rab9 promoter act 25% and ELG1 genotoxic -2%.
For Cc1sc2nc(-c3ccncc3)[nH]c(=O)c2c1-c1ccccc1 the results were SMN2 splice up -5%, NPC1 prom act 1%, FLuc counter -14%, Rab9 promoter act -12%, KinaseGlo FLuc 1% and ELG1 genotoxic 6%.
Screening CCCC(=O)Nc1ccc(C(=O)COC(=O)C2CC2C)cc1 (stereo not given) returned NPC1 prom act 2µM*, FLuc counter 1.7µM*, Rab9 promoter act 1.4µM* and ELG1 genotoxic 16%.
Screening O=C(C1CCN(S(=O)(=O)c2cccc3nonc23)CC1)N1CCN(c2ccc(F)cc2)CC1 returned SMN2 splice up -13% and FLuc counter 0%.
Screening Cc1ccc2cc3c(N)c(C(=O)N4CCOCC4)sc3nc2c1 returned NPC1 prom act 0.32µM*, FLuc counter 2.4µM*, Rab9 promoter act 4µM* and ELG1 genotoxic 1.2µM*.
CCCCCC(=O)Nc1ccc(-c2csc(N)n2)cc1 was read as NPC1 prom act 4%, FLuc counter 17µM*, Rab9 promoter act inconclusive and ELG1 genotoxic inconclusive.
Oc1ccc(Cl)cc1-c1cc(-c2cccc(Br)c2)n[nH]1 was read as SMN2 splice up -25%, NPC1 prom act -2%, FLuc counter -6%, Rab9 promoter act -2%, KinaseGlo FLuc 0% and ELG1 genotoxic 1%.
Screening O=C(COC(=O)c1ccccc1N1C(=O)C2C3CCC(C3)C2C1=O)c1ccccc1 (stereo not given) returned SMN2 splice up -5%, NPC1 prom act -2%, FLuc counter -12%, Rab9 promoter act -9%, KinaseGlo FLuc -3% and ELG1 genotoxic 1%.
For Cc1cccc(NC(=O)CN2C(=O)c3ccccc3Sc3ncccc32)c1C the results were FLuc counter -3%.
For O=C(Nc1ccc(Cl)cc1Cl)c1ccc2ncsc2c1 the results were NPC1 prom act 2.2µM*, FLuc counter 2.7µM*, Rab9 promoter act 2.2µM* and ELG1 genotoxic inconclusive.
`O=C(Cc1ccc2cccnc2c1)c1ccc(O)cc1O` gave SMN2 splice up -3%, NPC1 prom act 27%, FLuc counter 21µM*, Rab9 promoter act inconclusive, KinaseGlo FLuc -3% and ELG1 genotoxic inconclusive.
Screening CCCc1c(C(=O)N/N=C/C(C)=C/c2ccccc2)nnn1-c1nonc1N returned NPC1 prom act 13%, FLuc counter 2.4µM*, Rab9 promoter act 14% and ELG1 genotoxic 7%.
For CCOc1ccc(NC(=O)Cn2cc(S(=O)(=O)N3CCN(c4ccccc4F)CC3)c3ccccc3c2=O)cc1 the results were SMN2 splice up -5% and FLuc counter 1%.
